This is an account of results in PubChem BioAssay (NCATS).

For one experiment, the system named is CRL-7250. Nature of the experiment: Cytotoxic Profiling of Annotated Libraries Using Quantitative High-Throughput Screening (AID 1296008). Also: potency is read from the fitted curve at half-maximal effect. As to max response: % is scaled to controls: 0 for no effect and ±100 for the full control effect. The note with it: Five cell lines viability, CellTiter-Glo ATP luminescence, 48-72 h; max response: hits give low values. The method, boiled down:
(§1)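 Cells exposed to compounds for 48 or 72 hr at 37 degrees Celsius. Viability read as ATP-coupled luminescence with CellTiter-Glo after 10 min at room temperature.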
Background: Cellular ATP, detected with luciferase, serves as a proxy for viable cell number.

Another experiment relates to HEK293. Described as above. The note with it: Five cell lines viability, CellTiter-Glo ATP luminescence, 48-72 h; max response: hits give low values. In short, it runs like this: as §1
In experiment [1] the test system is HaCat. The experiment is described as above. The note with it: Five cell lines viability, CellTiter-Glo ATP luminescence, 48-72 h; max response: hits give low values. The method, boiled down: as §1
The subject of a further experiment is KB-3-1. The description is as above. Conditions: Five cell lines viability, CellTiter-Glo ATP luminescence, 48-72 h; max response: hits give low values. In short, it runs like this: as §1
Another experiment deals with NIH3T3. The description is as above. Conditions: Five cell lines viability, CellTiter-Glo ATP luminescence, 48-72 h; max response: hits give low values. The method, boiled down: as §1
For experiment [2], the system named is HACAT. Kind of experiment: qHTS assay to identify novel small-molecules to repurpose for Merkel cell carcinoma treatment (AID 1296009). Conditions: MCC and control cell lines, CellTiter-Glo viability, 72 h. In short, it runs like this:
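CellTiter-Glo luminescence after 72 hr compound exposure at 37 degree celsius gave cell viability. Libraries NPC and MIPE were run as 8- and 11-point dose responses; RLUs normalized to DMSO (negative) and no-cell (cytotoxicity) controls.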
(Quantitative high-throughput screening tests each substance at several concentrations.)

Another experiment has as its system TAB109. Kind of experiment: qHTS profiling for inhibitors of Plasmodium falciparum proliferation (AID 504749).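 Also: 0% = DMSO vehicle and full inhibition = artemisinin control.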 The note with it: P. falciparum in erythrocytes, SYBR Green DNA, 72 h; series mostly up to 28.7 µM. The method, boiled down: (§2)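 SYBR Green fluorescence (ex 485 nm, em 535 nm) reports parasite DNA after 72 h compound exposure of infected red cells at 0.3% parasitemia, 2.5% hematocrit; signal normalized to 0.29 uM artemisinin and vehicle wells.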

The next experiment deals with TAB113. The experiment is described as above. The note with it: P. falciparum in erythrocytes, SYBR Green DNA, 72 h; series mostly up to 28.7 µM. The method, boiled down: as §2
The subject of a further experiment is TAB165. The experiment is described as above. The note with it: P. falciparum in erythrocytes, SYBR Green DNA, 72 h; series mostly up to 28.7 µM. The method, boiled down:
as §2

In the next experiment the test system is W2. Described as above. The note with it: P. falciparum in erythrocytes, SYBR Green DNA, 72 h; series mostly up to 28.7 µM. In short, it runs like this: as §2
Where [3] appears, read: at 44.8 µM (top of the series) unless noted.

The structures appear in SMILES notation. Values joined by “and” are separate entries in the source; they are usually repeats but may differ in a detail not shown here. Equal values may be shown once. Records with an inconclusive call do not appear. Where a structure was tested more than once in an assay, its records may differ in their call. Unmarked numbers belong to inactive results. Active and inactive are the calls of the source. Calls follow the shape of the dose curve; as a rule, active = well fitted inhibition curve with a large enough effect; inconclusive = small, poorly fitted or top-dose-only effect; inactive = flat fitted curve, though single readings scatter.
Also: nearly all actives have a fitted effect of over 60% in size.

As to `COc1cc2ncnc(Nc3cc(Br)c(O)c(Br)c3)c2cc1OC`, the max response in the experiment with CRL-7250 is -9.02% and 1.18%; with HEK293, 0.846%; with HaCat [1], -28.8%; with NIH3T3, -4.77%. The outcome with HEK293, with KB-3-1 and with NIH3T3 was inactive.

Regarding `COc1ccc(-c2cc3nccn3c(Nc3ncccc3C(N)=O)n2)cc1OC`, the Potency is 2.09 µM (active) with CRL-7250; 1.48 µM (active) and 5.8 µM (active) in the experiment on HEK293. Besides, the max response in the experiment on HaCat [1] is -23.8%; in the experiment with KB-3-1, -9.74%.

Take `CN(C)c1nc(Cc2ccc(NC(=O)c3ccc(C(F)(F)F)cc3)cc2)nc(N(C)C)c1CC(=O)O`: the call in the experiment with CRL-7250, with HEK293, in the experiment on HaCat [1], in the experiment with KB-3-1 and with HACAT [2] (setting [3]) was inactive. The max response with HEK293 was 3.18%; in the experiment on KB-3-1, 4.62%; in the experiment on NIH3T3, -4.49% and 4.34%.

As for `COc1nccc(-c2c(-c3ccc(F)cc3)ncn2C2CCNCC2)n1`, the max response in the experiment with CRL-7250 is -23.7% and 3.35%; in the experiment on HEK293 it was -20%; in the experiment with HaCat [1], -7.28% and 1.1%; in the experiment with KB-3-1, -17.7%; with NIH3T3 it was -16.2%. For the same compound, in the experiment on HEK293, the Potency was 3.32 µM (active). For the same compound, in the experiment on KB-3-1, the compound was called inactive.

As to `CCCCn1c(=O)n(Cc2ccccc2F)c(=O)c2[nH]c(Cc3ccc(NC(C)=O)cc3)nc21`, the max response in the experiment on CRL-7250 is -20% and 4.17%; in the experiment with HEK293 it was -5.59% and -2.73%; in the experiment on HaCat [1] it was -7.85%; with KB-3-1, -6.11%; with NIH3T3, -1.2% and 4.04%. For the same compound, the outcome in the experiment with HaCat [1], in the experiment on KB-3-1 and in the experiment on HACAT [2] (setting [3]) was inactive.

Turning to `C[C@H](c1ccc(F)cc1CCCC(=O)O)N(c1cc(F)ccc1F)S(=O)(=O)c1ccc(Cl)cc1`, the max response with CRL-7250 is -0.7% and -8.45%; in the experiment with HEK293, -10.5%; with KB-3-1, -5.45% and 4.45%; in the experiment on NIH3T3, -19.7% and 4.43%. In addition, the result in the experiment on HEK293, in the experiment with HaCat [1] and with HACAT [2] (setting [3]) was inactive.

With `CC(C)CNc1ccnc(NCc2csc(-c3ccccc3)n2)n1`, the Potency in the experiment on CRL-7250 was 1.3 µM (active); with HEK293, 5.26 µM (active) and 1.64 µM (active); in the experiment on HaCat [1], 16.4 µM (active); in the experiment with KB-3-1, 14.6 µM (active); in the experiment on NIH3T3, 23.1 µM (active). In addition, the max response is -19.9% in the experiment with CRL-7250, -4.23% in the experiment with HaCat [1] and -17.2% in the experiment with NIH3T3.

As to `CS(=O)(=O)c1ccc(C2=C(c3ccccc3)C(=O)OC2)cc1`, the Potency result with TAB109, in the experiment on TAB113, in the experiment on TAB165 and with W2 was “inactive” in each case. Moreover, the max response in the experiment on CRL-7250 is 3.58% and 2.56%; with HaCat [1], -5.92%; in the experiment on KB-3-1 it was 20.7% and -2.3% and -12.9%; in the experiment on NIH3T3 it was -4.55%. The call with HEK293, in the experiment on HaCat [1], in the experiment on NIH3T3 and in the experiment on HACAT [2] (setting [3]) was inactive.

As to `CC(O)=C(C#N)C(=O)Nc1ccc(C(F)(F)F)cc1`, the max response with CRL-7250 is -8.07%; in the experiment with HaCat [1], -27.6%. Further, the Potency with HEK293 was 11.8 µM (active).

With `CNC(=O)c1c(-c2ccc(F)cc2)oc2cc(N(CCO)S(C)(=O)=O)c(C3CC3)cc12`, the Potency in the experiment on CRL-7250 is 11.8 µM (active). Also, the max response in the experiment with CRL-7250 is -2.04%; with KB-3-1, -0.402%; in the experiment on NIH3T3, -17.1%. For the same compound, the compound was classed as inactive in the experiment on HEK293.

Regarding `Cn1c(=O)c(-c2c(Cl)cccc2Cl)cc2cnc(Nc3cccc(C(=O)O)c3)nc21`, the values for the Potency in the experiment with CRL-7250, with HEK293 and with KB-3-1 were 1.16 µM (active), 2.31 µM (active) and 4.61 µM (active), respectively. Moreover, the max response in the experiment with HEK293 was -22.7%; in the experiment on NIH3T3, 3.27%. Further, the compound was classed as inactive with HaCat [1], in the experiment on KB-3-1, in the experiment on NIH3T3 and in the experiment with HACAT [2] (setting [3]).

In the case of `Cc1cnc(CNC(=O)c2c(=O)c3ccc(N4CCCN(C)CC4)nc3n3c2sc2ccccc23)cn1`, the max response is -36.5% and -21.3% in the experiment on CRL-7250; -24.1% in the experiment on HaCat [1]. Further, the Potency with HEK293 was 0.0512 µM (active).

As for `Cc1cccc(Nc2nc(N[C@@H]3CCCC[C@H]3N)ncc2C(N)=O)c1`, in the experiment on CRL-7250, the compound was called inactive. Besides, in the experiment with HEK293, the Potency was 14.8 µM (active). The max response in the experiment on HaCat [1] was -5.8%.

With `Cc1ccc2c(c1)c1c(n2CCc2ccc(C)nc2)CCN(C)C1`, the outcome in the experiment with CRL-7250, with HaCat [1] and in the experiment with HACAT [2] (setting [3]) was inactive. The Potency in the experiment with HEK293 is 14.6 µM (active). Also, the max response is -7.19% with HEK293, -15.7% in the experiment with HaCat [1], 2.15% in the experiment with KB-3-1 and 1.43% in the experiment on NIH3T3.

In the case of `CN1C(=O)C(Cc2c[nH]c3ccccc23)NC1=S` (stereo not drawn), the max response was 3.65% and -1.79% with CRL-7250; 1.8% with HEK293; 2.81% in the experiment on KB-3-1; -1.6% and -5.02% in the experiment with NIH3T3. For the same compound, the call in the experiment on HEK293, in the experiment on HaCat [1], with KB-3-1, in the experiment on HACAT [2] (at 17.4 µM (top of the series)) and in the experiment with HACAT [2] (at 44.8 µM (top of the series)) was inactive.

For the compound `CCN1C[C@H](C)n2c(c(O)c3c(=O)n(Cc4ccc(F)c(Cl)c4)nc(C(=O)NC)c32)C1=O`, the max response in the experiment on CRL-7250 was -6.85%; with HaCat [1], -5.77% and -3.93%; in the experiment with KB-3-1, 3.26% and 8.63%; in the experiment on NIH3T3, 0.921% and -1.89%. Further, the compound was called inactive with CRL-7250 and with KB-3-1.

For `NS(=O)(=O)c1cc(Cl)c(Cl)c(S(N)(=O)=O)c1`, the Potency entry in the experiment on TAB109, with TAB113, in the experiment on TAB165 and in the experiment with W2 was “inactive” in each case. Further, the max response in the experiment with CRL-7250 was 0.0999%; in the experiment with HaCat [1], -2.36%; in the experiment with KB-3-1, 1.19% and 6.82% and 0.356%; in the experiment with NIH3T3, -19% and 0.0909%. Moreover, the compound was called inactive in the experiment on CRL-7250, with HaCat [1] and with HACAT [2] (setting [3]).
